Consider 78 compounds from PubChem BioAssay AID624405 (Broad Institute, 2012).

Screen size: about 1,900 compounds; about 250 (13%) were called active. Inconclusive results (about 4%) are left out.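 The calls were made as follows: active = fitted curve reaches 40% rescue activity at or below the top valid dose, in every test run; inconclusive = test runs disagree, some active and some inactive; inactive = every run misses the threshold or moves the wrong way.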 The list is a sample of the results. Measured potencies and affinities stand elsewhere.

The nature of this assay: rescue of simvastatin-induced ATP loss – cell-based, C2C12 myotubes, ATP luminescence, cherry pick, dose response (AID 624405).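 Also: myotubes are challenged with simvastatin at 10 µM to lower ATP.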 The following applies: 48 h, scaled: DMSO wells 0, geranylgeraniol wells 100; series mostly up to 19.5 µM.
Regarding `Cc1ccc(Cn2ncc3c(NCCCN(C)C)ncnc32)cc1`, the call was inactive.

In the case of `CCN(CC)c1ncnc2c1cnn2Cc1ccc(Cl)cc1`, the result was inactive.

With `CC(C)CNc1ncnc2c1cnn2Cc1ccc(Cl)cc1`, the outcome was inactive.

Consider `Clc1ccc(Cn2ncc3c(N4CCOCC4)ncnc32)cc1`, for which the compound was called inactive.

Regarding `Cc1ccc(Cn2ncc3c(N4CCCC4)ncnc32)cc1`, the compound was called inactive.

With `CCC(C)Nc1ncnc2c1cnn2Cc1ccc(Cl)cc1` (stereo not drawn), the result was inactive.

Consider `COc1ccccc1N1CCN(C(=O)c2cc(-c3ccc(F)cc3)[nH]c2C)CC1`, for which the call was inactive.

For the compound `COc1cc(C)c(S(=O)(=O)n2ccc(C)n2)cc1C`, the compound was called inactive.

For `C[C@@H]1CN([C@@H](C)CO)C(=O)c2cc(C3=CCCCC3)cnc2O[C@H]1CN(C)Cc1ccccc1F`, the outcome was inactive.

As for `CC(=O)Nc1sc2c(c1C#N)CCC(C)C2` (stereo not drawn), the call was inactive.

As for `Cc1noc(C)c1NC(=O)Nc1ccc2c(c1)CC(=O)N([C@H](C)CO)C[C@H](C)[C@@H](CN(C)Cc1ccc(Oc3ccccc3)cc1)O2`, the compound was classed as inactive.

For `C[C@H]1CCCCO[C@H](CN(C)S(=O)(=O)c2cccs2)[C@@H](C)CN([C@@H](C)CO)C(=O)c2cc(NC(=O)Nc3ccc(F)cc3)ccc2O1`, the compound was classed as inactive.

For the compound `C[C@H](CO)N1C[C@H](C)[C@H](CN(C)Cc2ccc(Oc3ccccc3)cc2)Oc2ccc(NC(=O)Nc3ccc(C(F)(F)F)cc3)cc2CC1=O`, the compound was called inactive.

For the compound `C[C@H](CO)N1C[C@H](C)[C@@H](CN(C)Cc2ccc(-c3ccccc3)cc2)Oc2ccc(NC(=O)c3ccncc3)cc2CC1=O`, the outcome was inactive.

Consider `Cc1c(Cl)cccc1NC(=O)CNC(=O)Cc1n[nH]c(=O)c2ccccc12`, for which the compound was called inactive.

Regarding `C[C@@H]1CCCCO[C@@H](CN(C)C(=O)Nc2cccc3ccccc23)[C@H](C)CN([C@H](C)CO)C(=O)c2cc(NS(=O)(=O)c3ccc(Cl)cc3)ccc2O1`, the compound was classed as inactive.

On to `N#Cc1nc(-c2ccco2)oc1NCCCn1ccnc1`, for which the result was inactive.

For the compound `N#Cc1nc(COc2ccccc2)oc1N1CCOCC1`, the compound was classed as inactive.

As to `O=C(Nc1ccc(S(=O)(=O)N2CCCCCC2)cc1)c1ccco1`, the call was inactive.

In the case of `CCCOc1cc(C)c(Cl)cc1S(=O)(=O)N(CC)CC`, the call was inactive.

Take `Cc1ccc(S(=O)(=O)Nc2ccc3c(c2)C(=O)N([C@@H](C)CO)C[C@@H](C)[C@H](CN(C)Cc2ccc(Cl)c(Cl)c2)O3)cc1`: the compound was classed as inactive.

For `C[C@@H]1CCCCO[C@H](CN(C)C(=O)Nc2ccc(F)cc2)[C@H](C)CN([C@@H](C)CO)C(=O)c2cc(NC(=O)Cc3ccccc3)ccc2O1`, the call was inactive.

Turning to `CC(C)c1ccc(CNc2nc3nc4c(c(=O)n3[nH]2)CCC4)cc1`, the outcome was inactive.

As for `Cc1ccc(S(=O)(=O)Nc2ccc3c(c2)CC(=O)N([C@@H](C)CO)C[C@H](C)[C@@H](CN(C)S(=O)(=O)c2cccs2)O3)cc1`, the outcome was inactive.

`CN(CC(=O)NCc1ccco1)CC(=O)Nc1ccc(F)c(F)c1F`: the outcome was inactive.

As to `COc1cc(NC(=O)COC(=O)c2cc(S(=O)(=O)N3CCOCC3)ccc2F)cc(OC)c1`, the compound was classed as inactive.

`COc1cc2c(C(=O)NCCCN3CCN(c4cccc(Cl)c4)CC3)cn(C)c(=O)c2cc1OC`: the outcome was inactive.

Take `COc1ccc(S(=O)(=O)Nc2ccc3c(c2)C(=O)N([C@@H](C)CO)C[C@@H](C)[C@H](CN(C)C(=O)Nc2cccc4ccccc24)OCCCC[C@@H](C)O3)cc1`: the outcome was inactive.

On to `COc1cccc(NC(=O)CSc2nc(C)cs2)c1`, for which the call was inactive.

For the compound `Cc1csc(SCC(=O)Nc2cccc(S(=O)(=O)N3CCCC3)c2)n1`, the compound was classed as inactive.

For the compound `COc1ccc(S(=O)(=O)Nc2cccc3c2O[C@H](CN(C)C(=O)Nc2ccc(C(F)(F)F)cc2)[C@H](C)CN([C@H](C)CO)C3=O)cc1`, the outcome was inactive.

Consider `C[C@H](CO)N1C[C@H](C)[C@H](CN(C)Cc2ccc(Oc3ccccc3)cc2)Oc2ccc(NC(=O)Nc3ccc(F)cc3)cc2CC1=O`, for which the compound was called inactive.

Regarding `C[C@@H]1CN([C@@H](C)CO)C(=O)c2cc(C#Cc3ccccc3F)cnc2O[C@H]1CN(C)S(=O)(=O)c1ccccc1F`, the call was inactive.

In the case of `CCN(CC)CC(=O)n1c2c(c3ccccc31)CCCC2`, the call was inactive.

`Clc1ccc(Cn2ncc3c(NCc4ccccc4)ncnc32)cc1`: the outcome was inactive.

Consider `O=C(Nc1ccc(S(=O)(=O)N2CCC(C(=O)NC3CCCCC3)CC2)cc1)c1ccco1`, for which the result was inactive.

Regarding `Nc1ccc2c(S(=O)(=O)O)cccc2c1S(=O)(=O)O`, the outcome was inactive.

Turning to `O=C(Cn1nnc(-c2ccncc2)n1)N(C1CCCCC1)C1CCCCC1`, the result was inactive.

In the case of `COCCn1nnnc1CN(CCc1ccc(OC)c(OC)c1)Cc1cc2ccc(C)cc2[nH]c1=O`, the call was inactive.

Regarding `COc1ccc(NC(=O)Nc2ccc3c(c2)CC(=O)N([C@@H](C)CO)C[C@@H](C)[C@H](CN(C)C(=O)Nc2cccc4ccccc24)O3)cc1`, the compound was called inactive.

In the case of `O=C(CCC1COc2ccccc2O1)Nc1ccccn1` (stereo not drawn), the compound was classed as inactive.

Regarding `C[C@@H]1CCCCO[C@@H](CN(C)S(=O)(=O)c2ccc(Cl)cc2)[C@@H](C)CN([C@@H](C)CO)C(=O)c2cc(NS(C)(=O)=O)ccc2O1`, the compound was classed as inactive.

As for `C[C@@H]1CCCCO[C@@H](CN(C)S(=O)(=O)c2ccc(Cl)cc2)[C@@H](C)CN([C@H](C)CO)C(=O)c2cc(NS(C)(=O)=O)ccc2O1`, the compound was classed as inactive.

Consider `CCC(=O)c1ccc(OCC(=O)O)cc1`, for which the compound was called inactive.

Consider `COc1cc(OC)cc(-c2nc3nc(C)c(CCC(=O)O)c(C)n3n2)c1`, for which the compound was classed as inactive.

As for `O=C(CSc1nnc2ccccn12)NNC(=O)c1cccc(Cl)c1`, the call was inactive.

For `COC(=O)c1ccc(CSc2nc3c(cnn3-c3ccc(C)c(C)c3)c(=O)[nH]2)o1`, the compound was called inactive.

For the compound `COc1ccc(S(=O)(=O)Nc2ccc3c(c2)C(=O)N([C@H](C)CO)C[C@H](C)[C@@H](CN(C)S(=O)(=O)c2ccc(F)cc2)OCCCC[C@H](C)O3)cc1`, the compound was classed as inactive.

For the compound `COc1ccc(CC(=O)Nc2cc(C)on2)cc1`, the result was inactive.

For the compound `C[C@@H]1CCCCO[C@H](CN(C)C(=O)Cc2ccccc2)[C@@H](C)CN([C@@H](C)CO)C(=O)c2cc(NS(=O)(=O)c3cn(C)cn3)ccc2O1`, the call was inactive.

On to `O=S(=O)(c1ccccc1C(F)(F)F)N1CCN(S(=O)(=O)c2ccccc2C(F)(F)F)CC1`, for which the call was inactive.

In the case of `CN1C(=O)c2cc(NC(=O)c3cnccn3)ccc2OC[C@H]2O[C@H](CC(=O)NCC3CCCCC3)CC[C@H]21`, the compound was classed as inactive.

Turning to `O=C(O)c1ccc(C(=O)c2ccc3c(c2)C(=O)N(Cc2ccco2)C3=O)cc1`, the compound was called inactive.

Consider `Cc1noc(C)c1S(=O)(=O)Nc1ccc2c(c1)C(=O)N([C@H](C)CO)C[C@H](C)[C@@H](CN(C)C(=O)Nc1cccc3ccccc13)O2`, for which the compound was called inactive.

Consider `COc1ccc(C#Cc2cnc3c(c2)C(=O)N([C@@H](C)CO)C[C@H](C)[C@H](CN(C)C(=O)Nc2cccc(OC)c2)O3)cc1`, for which the result was inactive.

Consider `C[C@H](CO)N1C[C@H](C)[C@@H](CN(C)Cc2ccc(C(=O)Nc3ccccc3N)cc2)Oc2ccc(NC(=O)Nc3cccc4ccccc34)cc2C1=O`, for which the outcome was inactive.

For the compound `COc1ccc(NC(=O)Nc2ccc3c(c2)C(=O)N([C@@H](C)CO)C[C@H](C)[C@H](CN(C)Cc2ccc(C(F)(F)F)cc2)OCCCC[C@@H](C)O3)cc1`, the call was inactive.

For the compound `COc1ccc(N=Cc2sc(O)c3ccccc23)cc1`, the result was inactive.

Take `C[C@@H]1CN([C@H](C)CO)C(=O)c2cc(C3=CCCCC3)cnc2O[C@H]1CN(C)Cc1ccccc1F`: the compound was classed as inactive.

As to `Cn1c(CCN2CCCCC2)nc2cc(NC(=O)Nc3ccccc3)ccc21`, the compound was classed as inactive.

On to `CC(C(=O)N1CCCc2ccccc21)N1C(=O)c2ccccc2C1=O` (stereo not drawn), for which the compound was classed as inactive.

With `CCN(CC)C(=O)c1ccc(NS(=O)(=O)c2ccccc2)cc1`, the outcome was inactive.

With `NNC(=O)COc1cccc2cccnc12`, the result was inactive.

On to `O=c1[nH]c(Nc2ccccc2Cl)cc2ccccc12`, for which the compound was called inactive.

As for `CC(C)(C)C(=O)COC(=O)CNC(=O)c1ccc(Oc2ccccc2)cc1`, the compound was classed as inactive.

On to `C[C@@H]1CN([C@H](C)CO)C(=O)Cc2cc(NS(=O)(=O)c3ccc(Cl)cc3)ccc2O[C@H]1CN(C)Cc1ccc(Cl)c(Cl)c1`, for which the outcome was inactive.

As for `Cc1ccc(S(=O)(=O)Nc2ccc3c(c2)CC(=O)N([C@@H](C)CO)C[C@@H](C)[C@@H](CN(C)Cc2ccc(Cl)c(Cl)c2)O3)cc1`, the outcome was inactive.

`C[C@H]1CN([C@@H](C)CO)C(=O)Cc2cc(N(C)C)ccc2O[C@@H]1CN(C)Cc1ccc(Cl)c(Cl)c1`: the call was inactive.

Consider `Cc1ccc(S(=O)(=O)Nc2ccc3c(c2)CC(=O)N([C@@H](C)CO)C[C@@H](C)[C@H](CN(C)Cc2ccc(Cl)c(Cl)c2)O3)cc1`, for which the compound was called inactive.

Consider `Cc1ccc(S(=O)(=O)Nc2ccc3c(c2)CC(=O)N([C@H](C)CO)C[C@@H](C)[C@H](CN(C)Cc2ccc(Cl)c(Cl)c2)O3)cc1`, for which the call was inactive.

Take `C[C@@H]1CN([C@H](C)CO)C(=O)Cc2cc(NS(C)(=O)=O)ccc2O[C@@H]1CN(C)Cc1ccc(Cl)c(Cl)c1`: the compound was called inactive.

Regarding `Cc1ccc(S(=O)(=O)Nc2ccc3c(c2)CC(=O)N([C@H](C)CO)C[C@@H](C)[C@@H](CN(C)Cc2ccc(Cl)c(Cl)c2)O3)cc1`, the compound was called inactive.

Turning to `C[C@@H]1CN([C@H](C)CO)C(=O)Cc2cc(N(C)C)ccc2O[C@@H]1CN(C)Cc1ccc(Cl)c(Cl)c1`, the outcome was inactive.

For `C[C@H](CO)N1C[C@H](C)[C@@H](CN(C)C(=O)Nc2ccc(C(F)(F)F)cc2)OCCCC[C@H](C)Oc2ccc(NC(=O)Nc3cccc4ccccc34)cc2C1=O`, the compound was called inactive.

Regarding `CC(=O)c1ccc(NC(=O)c2cc(-c3cccs3)on2)cc1`, the compound was classed as inactive.

`C=C[C@@H]1c2c(F)cccc2N(S(=O)(=O)c2ccc(C)cc2)[C@H](c2ccc(C(=O)OC)cc2)C1(C#N)C#N`: the result was inactive.

Turning to `Cc1noc(C)c1NC(=O)N(C)C[C@@H]1OCCCC[C@@H](C)Oc2ccc(NS(=O)(=O)c3cn(C)cn3)cc2C(=O)N([C@H](C)CO)C[C@@H]1C`, the compound was classed as inactive.

Take `C[C@@H]1CN([C@H](C)CO)C(=O)Cc2cc(NC(=O)Cc3cn(C)c4ccccc34)ccc2O[C@H]1CN(C)Cc1ccc2c(c1)OCO2`: the compound was called inactive.
